# Experimental data: ChEMBL document CHEMBL3988442, “University of Dundee, Small-Polar-MMV Screening Library” (2021)
# Target: AMP-activated protein kinase, AMPK (Homo sapiens) (UniProt P54646+O43741+P54619+Q9UGJ0+Q9Y478+Q13131+Q9UGI9)
# Assay: AMP-dependent Kinase enzyme assay. An in vitro enzyme assay that detects ADP turnover that is directly proportional to AMPK activity. This uses naive AMPK that is activated during the assay with MK-8722
# Format: functional
# Design: scale not given: direction of the effect not stated beside the values
# Settings: 30 µM
row,Compound,Percent Effect [%]
1,CCCc1nnc(N2CCC(N3CCCC(O)C3)CC2)o1 (stereo unspecified),4.12
2,COCCN(CC(F)F)c1cc(COC)nc2ncnn12,0.272
3,COc1cccc(-c2ncc(CN3CCOCC(O)C3)s2)c1 (stereo unspecified),2.77
4,Cc1nc(S(=O)(=O)N2CCCCc3ccccc32)cn1C,0.965
5,CC1(C)OC(=O)N(CCCC(=O)c2ccc(F)cc2)C1=O,-8.28
6,Cc1ccc(C)c(CC(=O)NC2CCCS(=O)(=O)C2)c1 (stereo unspecified),-5.26
7,CCc1ccc(CCn2cnc(C#N)n2)cc1,-0.907
8,Cc1ccc(-c2nc(CN3CCOCC3)no2)cc1N1CCNC1=O,7.88
9,O=C(Cc1c[nH]c(=O)[nH]c1=O)N1CCCCC1CCc1ccccc1 (stereo unspecified),-1.5
10,Cc1c(NC(=O)CN(C)S(C)(=O)=O)cccc1OC1CCCC1,-0.429
11,Cc1nc2cc(-c3nccn3C)nn2c(N2CCCC2)c1C,16.5
12,COc1ccc(S(=O)(=O)N2CCOC(C)(C(N)=O)C2)cc1 (stereo unspecified),15.5
13,COCCN1CCN(Cc2coc(-c3ccccc3Cl)n2)CC1,-1.56
14,COc1ccccc1C(=O)NCCC(=O)Nc1c(C)nn(C)c1C,9.26
15,CCn1cnnc1CN(C)C(=O)c1cc(COc2cccc(F)c2)[nH]n1,-0.905
16,CC1COCCN1C(=O)Cc1cc(Cl)c2c(c1)OCCCO2 (stereo unspecified),7.18
17,CSCCC(NC(N)=O)C(=O)NCc1ccc(-n2cccn2)cc1 (stereo unspecified),0.578
18,COCCN(CCOC)c1nc2c(s1)c(C)nn2C,0.796
19,CCc1ccc2nc(C)cc(C(=O)NC3CCCCNC3=O)c2c1 (stereo unspecified),-6.44
20,Cc1nn(C)cc1NC(=O)CN1CCN(C2CCCC2)C(=O)C1,16.5
21,CNc1nc(C)c(C(=O)N2C[C@@H](C(=O)O)[C@H](C3CC3)C2)s1,3.27
